# HSP90 inh – HSP90 inhibitors, primary screen, cell lysate, luminescence | Rabbit reticulocyte lysate, luciferase refolding luminescence, 3 h | inhibition, % at 5.6 µM | AID 1789, 2009 | actives 0.91% (n = 290,000) | Heat shock protein HSP 90 (rabbit reticulocyte lysate; luciferase refolding);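 active means inhibition above the screen-wide mean plus 3 SD, computed separately per campaign, cut at about 16% in these data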;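 further: 0% = DMSO wells and 100% = 60 µM geldanamycin wells; inhibitors lower the luminescence because luciferase stays unfolded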
# Platelet DG rel – inhibitors of platelet dense granule secretion, primary screen, cell-based, MLPCN, human platelets | inhibition, %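 (compounds screened at 7.5 µM in platelet-rich plasma)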 | actives 0.22% (n = 300,000) | human platelet-rich plasma, SFLLRN dense granule ATP release, luminescence;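 active means mean replicate score, as percent of positive control, at or above 50; inconclusive means mean below 50 but at least one replicate at or above 50; inactive means mean and every replicate below 50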
# dFosB activator – activators of delta FosB homodimer, primary screen, biochemical, fluorescence polarization, TAMRA-CDK5 oligo, single point | purified delta FosB; percent of positive-control signal above neutral wells | activation, % at 25 µM | AID 493131, 2011 | actives 0.99% (n = 340,000);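 active means mean activation above about 17%, with every replicate also reaching it, limit read from the data, passing the limit was not always enough; inconclusive means only one of the two conditions met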
# Target sequence (P13346 whole entry, looked up): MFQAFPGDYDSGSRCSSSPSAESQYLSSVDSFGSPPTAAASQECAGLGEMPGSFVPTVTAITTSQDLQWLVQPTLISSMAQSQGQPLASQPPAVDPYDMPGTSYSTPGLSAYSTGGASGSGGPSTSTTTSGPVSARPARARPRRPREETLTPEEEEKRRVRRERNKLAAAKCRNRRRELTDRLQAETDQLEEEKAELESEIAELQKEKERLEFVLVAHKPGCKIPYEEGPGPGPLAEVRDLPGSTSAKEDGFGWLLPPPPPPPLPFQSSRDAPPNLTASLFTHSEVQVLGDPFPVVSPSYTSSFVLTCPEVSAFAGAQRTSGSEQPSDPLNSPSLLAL
# MPTP inh – mitochondrial permeability transition pore inhibitors, primary screen, biochemical, isolated mouse mitochondria, absorbance; Ca2+ swelling absorbance, 30 min; inhibition, % at 10 µM; actives 1.4% (n = 360,000);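 active means inhibition of 50% or more, scaled per plate between neutral and stimulator controls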;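 further: 0% = DMSO wells given calcium and 100% = 1 mM EGTA wells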
# HSF-1 act – HSF-1 activators, primary screen, NIH3T3-HGL cells, MG132 stress, luminescence, single point; activation, % at 9 µM; actives 1.7% (n = 300,000); NIH3T3-HGL HSF-1 luciferase reporter, 8 h; 100% = twice DMSO control signal;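 active means mean replicate activation of at least 50% with a set share of replicates each reaching 50%; inconclusive means only one of those two conditions met; inactive means mean below 50% and too few replicates reaching it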;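 further: 0% = median of the neutral control wells and 100% = twice that signal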
# HSF1 inh – HSF1 inhibitors in luciferase reporter cells, primary screen, cell-based, NIH3T3, luminescence | AID 2098, 2009 | NIH3T3-HGL HSE-luciferase, MG132-induced, luminescence 8 h; hits give low values | activity change, negative = inhibition, % at 7.5 µM (by protocol) | actives 0.77% (n = 300,000);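 active means more than half of replicate wells show activity change below -50%, luminescence cut by over half; inconclusive means some wells, but at most half, below -50%; inactive means no replicate well below -50%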;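 further: luciferase reports HSF-1 transcriptional activity via heat shock element; 0% = median of DMSO wells and -100% = zero luminescence signal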
# * hit, by the source's call; ? = inconclusive; . = no result shown. Rows were chosen to be rich in hits. Some 4.9% of all compounds tested hit in one or more screens of this group.
SMILES,HSP90 inh,Platelet DG rel,dFosB activator,MPTP inh,HSF-1 act,HSF1 inh
COc1cc(C2CC(=O)Oc3cc(C)c(Br)c(C)c32)cc(OC)c1OC (stereo not given),.,.,-3,1,.,.
CN1CCc2c(sc3c2C(=O)NC(c2ccc(-c4ccc(Cl)cc4)o2)N3)C1 (stereo not given),3,8,5,2,-90,-86*
COc1ccc2cc3c(N)nn(C(=O)Cc4c[nH]c5ccccc45)c3nc2c1,-4,14,-3,1,-65,-54*
Cc1cc(C)c(NN=c2c(=O)c3ccccc3c2=O)c(C)c1,5,-9,-6,0,67*,25
COCCCn1c(-c2ccco2)nc2ccccc2c1=O,8,6,-2,1,-74,-68*
Cc1cc(C)nc(NC(=O)Nc2ccc3c(c2)OCO3)c1,-1,6,-3,2,65*,29
Cc1ccc(C)c(NC(=O)c2cc(S(=O)(=O)N3CCOCC3)cn2C)c1,-3,111*,1,-2,-8,-1
CCCS/C(N)=N/N=C/c1cc(C)ccc1O,0,-4,-3,7,60*,32
COCc1cc(C)nc(OCC(=O)N/N=C/c2ccc(-c3cc([N+](=O)[O-])ccc3Cl)o2)c1C#N,2,-4,-5,0,-7,1
CCOC(=O)C1=C(c2ccccc2)NC(SC)=C(C#N)C1c1ccco1 (stereo not given),3,-14,-12,-1,51*,30
CCn1c(SCCOc2ccc(Cl)cc2)nnc1-c1cccs1,9,0,-3,6,61*,19
CC1=NN(c2cccc(C(=O)O)c2)C(=O)/C1=C\C=C/c1ccccc1,-2,4,.,1,100*,74
O=C(Nc1ccccc1)Nc1cnccn1,3,-1,-6,1,-9,-2
O=C(Nc1ccccc1)C(=O)Nc1cccnc1,16*,27,3,0,49,17
COc1cc(/C=C/C(=O)O)cc(S(=O)(=O)Nc2ccc3nc(C)sc3c2)c1OC,17*,11,-6,1,-17,-14
CSc1nc(-c2ccc(C)cc2)nc(C(Cl)Cl)n1,-4,1,-6,-1,37,28
Cc1ccc(OCC(=O)Nc2ccc(S(=O)(=O)Nc3onc(C)c3C)cc2)cc1,-2,-1,-2,-2,10,-7
CN(C(=O)c1ccco1)c1nc(-c2ccc(F)cc2)cs1,-1,3,2,4,83*,36
CC(C)NC(=O)C1(C)Cc2c(-c3ccc(N(C)C)cc3)ccnc2O1 (stereo not given),.,.,.,1,.,.
CCc1ccc(OCCNc2cc(N3CCNC(C)C3)ccc2[N+](=O)[O-])cc1 (stereo not given),.,.,45*,4,.,.
COCCN(C(=O)COC(=O)CCc1nc2ccccc2s1)c1c(N)n(Cc2ccccc2)c(=O)[nH]c1=O,2,52*,-4,1,0,2
COc1cccc(Nc2ccc(C(=O)O)cc2N)c1,11,-4,-3,0,-69,-66*
CN(C)S(=O)(=O)c1ccc(C(=O)Nc2ccn(C)n2)cc1,3,3,-2,1,14,-6
Cc1ccc(C(=O)N2CCc3ccccc32)cc1,0,-1,3,1,66*,23
Cc1cccnc1NC(=O)Nc1cccc(Cl)c1,-6,0,-3,0,-27,-9
SMILES,HSP90 inh,Platelet DG rel,dFosB activator,MPTP inh,HSF-1 act,HSF1 inh
O=C(O)Cn1cnc2c(OCc3ccccc3)ncnc21,.,.,-5,-2,.,.
O=C1c2ccccc2C(=O)N1CCC(=O)N1CCCc2ccccc21,2,-8,-1,-6,58*,22
CC1=CCC2C(=O)N(c3ccc(C)c(Br)c3)C(=O)C2C1 (stereo not given),0,-3,8,0,-81,-76*
CC1(C)CC(c2nc(-c3ccc(Br)cc3)cs2)CCS1 (stereo not given),-3,1,-4,1,9,3
COc1ccc(CC(=O)Nc2cc(S(=O)(=O)Nc3ccc(OC)cc3)ccc2OC)cc1,.,.,0,1,.,.
CCOC(=O)c1cc(S(=O)(=O)N2CCN(C3CCCCC3)CC2)cn1C,2,-3,-4,0,-4,0
COc1ccc(C)cc1NS(=O)(=O)c1ccc2c(c1)NC(=O)C(C)S2 (stereo not given),1,0,-7,2,20,3
CN(CC/C=C1/c2ccccc2CSc2ccccc21)CCCO,3,2,-1,-1,9,-7
Cc1noc2ncnc(Sc3ccc(Br)cc3)c12,4,3,-4,1,153*,129
O=C(/C=C/c1ccc(Cl)cc1)NC(=S)Nc1ccc(CN2CCOCC2)cc1,-6,11,-5,6,86*,53
Cc1nc(NC(=O)C2CC2)sc1C(=O)N1CCCCC1,0,-3,2,1,3,-5
COC(=O)Nc1sccc1C(=O)Nc1sccc1C(=O)OC,3,-2,-4,-2,-66,-65*
O=C(Nc1cccc(F)c1)/C(=C/c1ccco1)NC(=O)c1ccco1,5,-10,-6,-1,2,2
COc1c(OC(C)=O)ccc(/C=C/c2ccc3cccc(OCc4ccccc4)c3n2)c1[N+](=O)[O-],14,-11,-10,19,61*,45
Oc1ccccc1CC=NC1CCCCC1,.,.,-8,-1,.,.
COn1c(-c2ccccc2)nc2ccc(Cl)cc21,-2,9,-5,-1,66*,32
C=CCSc1nnc(-c2ccc(Cl)cc2Cl)o1,0,-2,-10,-1,57*,28
COc1cc(C=NNc2ccccc2)ccc1OC(=O)c1ccccc1,.,.,.,-1,.,.
CCc1nc(SCc2ccc(Br)cc2)n[nH]1,3,0,-8,0,?,25
Cc1ccccc1CN1CCN(c2nc3ccccc3s2)CC1,5,10,-1,1,81*,43
COCCNC(=S)Nc1cc(OC)c(OC)cc1C#N,2,0,-3,0,-4,-3
CCc1nnc(NS(=O)(=O)c2ccc(NC(=S)NC(=O)/C=C/c3ccccc3)cc2)s1,1,-47,-17,12,25,19
Cc1ccc(O)c(-c2cc(C(F)(F)C(F)F)[nH]n2)c1,-1,-8,5,12,80*,50

# Compound activity as filed in PubChem.
